Measured values published in PubChem BioAssay (NCATS).
Results filed as inconclusive are left out. Calls of active or inactive are those of the source. Calls come from the whole dose curve; as a rule, active = well fitted curve in either direction with a large enough effect (not every such curve was filed as active); inconclusive = small, poorly fitted or top-dose-only effect, or another doubt; inactive = flat fitted curve, though single readings scatter.

Target: Mitogen-activated protein kinase 10 (Mus musculus) (UniProt Q61831)
Assay: JNK3 AlphaScreen Assay (AID 530);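 note: kinase came from lysate of stimulated human HepG2 cells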
Conditions: JNK3 lysate, c-Jun phosphorylation; series mostly up to 57.1 µM
How it was run: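 Phosphorylation of biotinylated GST-cJun(1-79) at Ser73 is measured by AlphaScreen proximity luminescence. Enzyme is JNK3 in HepG2 lysates activated with interleukin-1beta and tumor necrosis factor alpha; ATP is 10 uM final.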

outcome, inactive:
COC(=O)[C@@]1(Cc2ccc(F)cc2)[C@H]2c3cc(C(=O)N4CCCC4)n(CCSCCO)c3C[C@H]2CN1C(=O)c1ccccc1
COC(=O)[C@@]1(Cc2ccc(OC)cc2)[C@H]2c3cc(C(=O)N(C)C)n(Cc4ccc(O)c(OC)c4)c3C[C@H]2CN1C(=O)c1ccccc1
COCCNC(=O)[C@H]1C[C@@H]1[C@H](NP(=O)(c1ccccc1)c1ccccc1)c1ccccc1
COC(=O)[C@@]1(Cc2ccc(OC)cc2)[C@@H]2[C@@H](CC(=O)[C@H]2CC(=O)C(=O)N(C)C)CN1C(=O)c1ccccc1
C[C@@H](C(=O)Nc1ccc2ccccc2c1)[C@H]1C[C@]1(C)[C@H](NS(=O)(=O)c1ccccc1)c1ccccc1
Cc1c2c(nc3ccccc13)OCC2
C[C@@H](C(=O)Nc1ccc2ccccc2c1)[C@@H]1C[C@@]1(C)[C@@H](NS(=O)(=O)c1ccccc1)c1ccccc1
COC(=O)[C@@]1(Cc2ccc(OC)cc2)[C@H]2c3cc(C(=O)N(C)C)n(CCF)c3C[C@H]2CN1C(=O)c1ccccc1
Cc1ccc(CNC(=O)[C@H](C)[C@@H]2C[C@@]2(C)[C@@H](NC(=O)OCc2ccccc2)c2ccccc2)o1
COC(=O)[C@@H]1C[C@H]1[C@@H](NS(=O)(=O)c1ccccc1)c1ccccc1
COC(=O)[C@@]1(Cc2ccc(OC)cc2)[C@H]2c3cc(C(=O)N(C)C)n(Cc4c(CO)[nH]cc(C)c4=O)c3C[C@H]2CN1C(=O)c1ccccc1
COC(=O)[C@@]1(Cc2ccccc2)[C@H]2c3cc(C(=O)N(C)C)n(Cc4ccccc4)c3C[C@H]2CN1C(=O)c1ccccc1
Cc1cc(C(=O)N[C@H](c2ccccc2)[C@@]2(C)C[C@@H]2[C@@H](C)C(=O)Nc2ccc3ccccc3c2)no1
C[C@@H](C(=O)Nc1ccc2ccccc2c1)[C@H]1C[C@]1(C)[C@H](NC(=O)c1cccnc1)c1ccccc1
Cc1cc(CNC(=O)[C@H](C)[C@H]2C[C@]2(C)[C@H](NC(=O)OCc2ccccc2)c2ccccc2)nn1C
COC(=O)[C@@]1(Cc2ccccc2)[C@H]2c3cc(C(=O)N(C)C)n(Cc4ccc(OC)c(OC)c4)c3C[C@H]2CN1C(=O)c1ccccc1
COC(=O)[C@@]1(Cc2ccccc2)[C@H]2c3cc(C(=O)N(C)C)n(CCF)c3C[C@H]2CN1C(=O)c1ccccc1
COC(=O)[C@@]1(Cc2ccc(OC)cc2)[C@H]2c3cc(C(=O)N(C)C)n(Cc4nc5ccccc5[nH]4)c3C[C@H]2CN1C(=O)c1ccccc1
COC(=O)[C@@]1(Cc2ccc(OC)cc2)[C@H]2c3cc(C(=O)N(C)C)n(CCc4c[nH]c5ccc(O)cc45)c3C[C@H]2CN1C(=O)c1ccccc1
COC(=O)[C@@]1(Cc2ccccc2)[C@H]2c3cc(C(=O)N(C)C)n(Cc4ccc(O)c(OC)c4)c3C[C@H]2CN1C(=O)c1ccccc1
CS(=O)(=O)c1ccc(CNC(=O)[C@@H]2C[C@H]2[C@@H](NP(=O)(c2ccccc2)c2ccccc2)c2ccccc2)cc1
COC(=O)[C@@]1(Cc2ccc(F)cc2)[C@H]2c3cc(C(=O)N(C)C)n(CCc4ccc(O)c(O)c4)c3C[C@H]2CN1C(=O)c1ccccc1
COC(=O)[C@@]1(Cc2ccccc2)[C@H]2c3cc(C(=O)N(C)C)n(C[C@H](O)CO)c3C[C@H]2CN1C(=O)c1ccccc1
COC(=O)[C@@]1(Cc2ccc(OC)cc2)[C@H]2c3cc(C(=O)N4CCCC4)n(Cc4ccccn4)c3C[C@H]2CN1C(=O)c1ccccc1
COC(=O)[C@@]1(Cc2ccc(F)cc2)[C@H]2c3cc(C(=O)N(C)C)n(Cc4ccc(OC(F)(F)F)cc4)c3C[C@H]2CN1C(=O)c1ccccc1
COC(=O)[C@@]1(Cc2ccc(OC)cc2)[C@H]2c3cc(C(=O)N(C)C)n(Cc4cccc5ccccc45)c3C[C@H]2CN1C(=O)c1ccccc1
COC(=O)C1(CC(C)C)C=C2C(=C(C)C(=O)C2C)CN1 (stereo not given)
COC(=O)[C@@]1(Cc2ccc(F)cc2)[C@H]2c3cc(C(=O)N4CCCC4)n(Cc4ccc(C(F)(F)F)nc4)c3C[C@H]2CN1C(=O)c1ccccc1
COC(=O)[C@@]1(Cc2ccc(OC)cc2)[C@H]2c3cc(C(=O)N4CCCC4)n(CCO)c3C[C@H]2CN1C(=O)c1ccccc1
C[C@@]1(C(NS(=O)(=O)c2cccc3cccnc23)c2ccc(-c3ccccc3)cc2)C[C@H]1C1CCCCC1 (stereo not given in full)
C[C@@H](C(=O)NCC1CC1)[C@@H]1C[C@@]1(C)[C@@H](NC(=O)OCc1ccccc1)c1ccccc1
COC(=O)[C@@]1(Cc2ccc(OC)cc2)[C@H]2c3cc(C(=O)N4CCCC4)n(C[C@H](O)CO)c3C[C@H]2CN1C(=O)c1ccccc1
O=C(NCc1ccccn1)[C@@H]1C[C@H]1[C@@H](NP(=O)(c1ccccc1)c1ccccc1)c1ccccc1
COC(=O)[C@@]1(Cc2ccc(OC)cc2)[C@H]2c3cc(C(=O)N4CCCC4)n(CCF)c3C[C@H]2CN1C(=O)c1ccccc1
C[C@@H](C(=O)N[C@@H](CO)Cc1ccccc1)[C@H]1C[C@]1(C)[C@H](NC(=O)OCc1ccccc1)c1ccccc1
COC(=O)[C@@]1(Cc2ccc(OC)cc2)[C@H]2c3cc(C(=O)N4CCCC4)n(CCN4CCOCC4)c3C[C@H]2CN1C(=O)c1ccccc1
O=C(NCc1cccc2ccccc12)[C@H]1C[C@@H]1[C@H](NP(=O)(c1ccccc1)c1ccccc1)c1ccccc1
Cc1ccc(CNC(=O)[C@H](C)[C@@H]2C[C@@]2(C)[C@@H](NC(=O)OCc2ccccc2)c2ccccc2)c(F)c1F
COC(=O)[C@@]1(Cc2ccc(OC)cc2)[C@H]2c3cc(C(=O)N(C)C)n(Cc4ccc(OC)c(OC)c4)c3C[C@H]2CN1C(=O)c1ccccc1
COC(=O)[C@@]1(Cc2ccc(F)cc2)[C@H]2c3cc(C(=O)N4CCCC4)n(CCc4c[nH]c5cc(F)ccc45)c3C[C@H]2CN1C(=O)c1ccccc1
